Most compounds without a hit are left out; they make up all but 15% or so of the library.
HCMV inh: qHTS Assay for inhibitors of the human cytomegalovirus (HCMV) | HFF cells, HCMV-luciferase reporter, 72 h; active compounds read low | activity change, negative = inhibition, % at 57.5 µM | 410,000 compounds, 4.5% hits; in the data active = activity change below about -60%; inconclusive = no clear call, values can overlap the other calls; inactive = above about -39%
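Cell-based, HFFs, 1000 cells/well, 16 h 37C; cpds in DMSO + HCMV-luc, MOI 1 PFU/cell; 72 h 37C; OneGlo luminescence after 5 min RT; norm. to buffer vs Salinomycin 10uM.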
Sm TGR block: qHTS Assay for the Inhibitors of Schistosoma Mansoni Peroxiredoxins. Schistosoma mansoni thioredoxin glutathione reductase (TGR), Q962Y6. purified TGR, DTNB reduction, TNB absorbance 405 nm. Potency, µM (series often up to 114 µM), most hits filed as inhibitors. 360,000 compounds, 3% hits. AID 485364, 2010; also: nearly all actives have a fitted effect of over 60% in size
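First, TGR (20 nM dispensed) and NADPH were mixed with compound. Second, a 15 min room-temperature incubation followed. Third, further NADPH and then DTNB were added to start the reaction. Finally, TNB absorbance was monitored kinetically.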
SARS PLP yeast: qHTS of Yeast-based Assay for SARS-CoV PLP; S. cerevisiae expressing SARS-CoV PLpro, growth rescue; Potency, µM (top dose mostly 32.9 µM), actives largely listed as activators; 330,000 compounds, 0.19% hits; AID 485353, 2010; calls by dose curve; also: nearly all actives have a fitted effect of over 55% in size
Pf growth 96h: Primary qHTS for delayed death inhibitors of the malarial parasite plastid, 96 hour incubation; P. falciparum luciferase reporter growth, 96 h; Potency, µM (doses to about 28.7 µM), usual class: inhibitors; 320,000 compounds, 6.9% hits
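Luminescence readout: decreased luciferase signal marks inhibited growth of reporter-expressing P. falciparum in infected red cells (2% hematocrit, 0.05% parasitemia final), exposed to compound two generations (96 h, 37 C, 5% CO2).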
HCV inh: qHTS Assay for Inhibitors of Hepatitis C Virus (HCV) | Huh7.5.1 HCVcc-Cre infection, luciferase reporter, 44 h | Potency, µM (top dose mostly 41.8 µM), usual class: inhibitors | 340,000 compounds, 3.4% hits
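Infectious HCVcc-Cre (~0.5 moi) was added to cells just after compound, with cells seeded 4 h earlier at 1,000 per well. Luciferase activity after 44 h culture reported infection; substrate was incubated 15 min at room temperature before reading.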
Pf growth 48h: Primary qHTS for delayed death inhibitors of the malarial parasite plastid, 48 hour incubation | Potency, µM (titrated, usually from 28.7 µM), usual class: inhibitors | P. falciparum luciferase growth in erythrocytes, 48 h | 310,000 compounds, 5.9% hits
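Luciferase-expressing P. falciparum in infected erythrocytes (2% hematocrit, 0.1% parasitemia final) in RPMI 1640/0.5% Albumax were exposed to compound for 48 hours at 37 C, 5% CO2; growth read as luminescence.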
Each line names hits and unclear results; the compound was inactive in the other large screens. Unless noted, calls follow the shape of the dose curve; as a rule, active = well fitted curve in the direction sought with a large enough effect; inconclusive = small, poorly fitted or top-dose-only effect, or another doubt; inactive = no such curve, though single readings can be large; an effect the other way counts as inactive or inconclusive.

COc1cc(CO)cc(Br)c1OCc1cccnc1	none
CC(C)(C)c1ccc(C(=O)Cn2cnnc2C#N)cc1	Pf growth 96h inconclusive
COc1ccc(C(=O)c2c(C(F)(F)F)oc3c2C(=O)c2ccccc2C3=O)cc1	HCV inh 1.58µM, Pf growth 48h 0.104µM (no result: HCMV inh, Pf growth 96h)
CC(C)(C)OC(=O)N(Cc1ccccc1)Cc1cccc(OCc2cccc(NC(=O)C3CC3)c2)c1	HCMV inh inconclusive, HCV inh 1.26µM (no result: Sm TGR block, SARS PLP yeast, Pf growth 96h, Pf growth 48h)
CCOc1ccc(C2c3c(oc4ccc(C)cc4c3=O)C(=O)N2CCCN(C)C)cc1 (stereo not given)	none (no result: SARS PLP yeast, Pf growth 96h, HCV inh, Pf growth 48h)
COc1ccc2c(CNCCc3cccs3)c(C(=O)O)n(Cc3ccccc3C)c2c1	none (no result: SARS PLP yeast, Pf growth 96h, HCV inh, Pf growth 48h)
O=C(NCCCc1ccccc1)c1cccc(NC(=O)C2CCCCC2)c1	HCV inh 4.47µM (no result: Sm TGR block, SARS PLP yeast, Pf growth 96h, Pf growth 48h)
CCOc1cc2c(cc1OCC)-n1cccc1C(c1ccc(OC)c(OC)c1)NC2 (stereo not given)	HCV inh inconclusive, Pf growth 48h inconclusive
Cc1ccc(-c2nn(-c3ccccc3)cc2C(N)=O)o1	Sm TGR block 20µM
Cc1cc(O)c(NC(=O)c2cc([N+](=O)[O-])ccc2Cl)cc1C	Pf growth 48h inconclusive
Cc1ccc(O)c(NC(=O)c2cc([N+](=O)[O-])ccc2Cl)c1	Pf growth 48h 9.3µM (no result: Sm TGR block)
CC(NC(=O)CNC(=O)c1ccccc1F)c1ccc(-n2ccnc2)cc1 (stereo not given)	none
CCOC(=O)N1CCN(C(=O)CNC(=O)c2nn(-c3ccc(OC)cc3OC)c(=O)c3ccccc23)CC1	Pf growth 96h 1µM, Pf growth 48h inconclusive
Cc1n[nH]c(=O)c2c(NC(=O)CSc3nnnn3-c3ccccc3)oc(C)c12	none
Cc1ccc(-c2nn(-c3ccccc3)cc2CO)o1	Sm TGR block 45µM
CCOc1cc2c(cc1OCC)-n1cccc1C(c1c(O)cccc1OC)NC2 (stereo not given)	HCV inh inconclusive, Pf growth 48h 13.1µM
O=c1c(S(=O)(=O)c2ccc(Cl)cc2)cn(Cc2ccccc2)c2ccc(F)cc12	Pf growth 96h 11.7µM, Pf growth 48h inconclusive
COc1cccc(NC(=O)C2CCN(C(=O)[C@@H]3Cc4ccccc4CN3)CC2)c1	Pf growth 96h inconclusive, Pf growth 48h inconclusive
Cc1c(C(=O)N2CCN(Cc3ccc4c(c3)OCO4)CC2)sc2ncnc(N3CCN(c4ccccc4)CC3)c12	HCMV inh -85.8, Pf growth 96h inconclusive, HCV inh inconclusive
C/C(=N\Nc1nc2ccccc2[nH]1)c1ccccn1	HCMV inh -98, Pf growth 96h inconclusive, Pf growth 48h 2.9µM (no result: HCV inh)
Cc1ccc(NC(=O)C2CCN(S(=O)(=O)c3ccc4c(c3)NC(=O)C(C)S4)CC2)c(Cl)c1 (stereo not given)	Pf growth 96h inconclusive, HCV inh 11.2µM, Pf growth 48h 10.4µM
O=C(CN1CCSC1=O)Nc1ccc(N2CCOCC2)cc1	none
CCOC(=O)CNC(=O)C1CCN(S(=O)(=O)c2ccc(-c3nn[nH]n3)cc2)CC1	none
COc1ccc(NCc2nnc(SCC(=O)Nc3nc(-c4ccccc4)cs3)n2-c2ccccc2)cc1	HCMV inh -82.5, HCV inh inconclusive
Fc1ccccc1Nc1c2c(nc3ccccc13)CCC2	HCMV inh inconclusive (no result: SARS PLP yeast, Pf growth 96h, HCV inh, Pf growth 48h)
C/C(=N\Nc1nc2ccccc2[nH]1)c1ccc2c(c1)OCCO2	Pf growth 96h inconclusive, HCV inh inconclusive, Pf growth 48h 3.7µM
COCCn1c(Cc2ccccc2)nnc1SCC(=O)Nc1oc(C)c2c(C)n[nH]c(=O)c12	Sm TGR block 50.1µM
Cc1n[nH]c(=O)c2c(NC(=O)CSc3nc4ccccc4c(=O)n3CCCO)oc(C)c12	HCMV inh -86.7
CN(CC(=O)NCCc1ccc(Cl)cc1)S(=O)(=O)c1ccc2c(c1)c(=O)n(C)c(=O)n2C	Pf growth 96h 13µM, HCV inh inconclusive (no result: Pf growth 48h)
COc1ccc(OC)c(NC(=O)c2c(NCc3ccc(OC)c(OC)c3)sc3c2CCC(C)C3)c1 (stereo not given)	none (no result: SARS PLP yeast, Pf growth 96h, HCV inh, Pf growth 48h)
CCN(CC)C(=O)COc1ccc(/C(C)=N/Nc2ncc(Cl)cc2Cl)cc1	HCV inh 11µM
CCCc1cc(C(N)=O)c(NC(=O)c2ccco2)s1	Pf growth 96h 0.415µM, HCV inh inconclusive
Cc1ccccc1NS(=O)(=O)c1ccc(C(=O)NCC(C)(C)N2CCOCC2)cc1	HCMV inh -67.4, HCV inh inconclusive, Pf growth 48h inconclusive
COC(=O)C1=C(c2ccccc2OCc2ccccc2)C[C@@H]2CC[C@H]1N2C(=O)NCc1ccc(F)cc1	Pf growth 96h inconclusive, HCV inh 7.1µM, Pf growth 48h 9.3µM
O=c1cc(-c2ccccc2[N+](=O)[O-])oc2ccccc12	HCMV inh -66.0 (no result: Sm TGR block)
O=C(COC(=O)C12CC3CC(CC(C3)C1)C2)NCCc1ccccc1	none (no result: Pf growth 96h)
CC(C)(C)c1cc(NC(=O)C2(C)CCN2C(=O)C2(c3ccccc3)CCCC2)no1 (stereo not given)	none (no result: Sm TGR block, SARS PLP yeast, Pf growth 96h, HCV inh, Pf growth 48h)
Cc1ccccc1-c1cc2nc(C)c(C)c(=O)n2[nH]1	Pf growth 48h 7.4µM
O=C(CSc1nnc(SCc2ccccc2)s1)N/N=C/C=C/c1ccccc1[N+](=O)[O-]	none
CC(=O)Nc1cccc(/C(C)=N/NC(=O)c2ccc(O)cc2)c1	none
Cc1ccc(CNC(=O)CNC(=O)c2ccc(Br)o2)cc1	none
CC1=C(c2ccc(Cl)cc2)S(=O)(=O)NC1=NCCCN1CCN(c2cc(C)ccc2C)CC1	HCMV inh -99.9 (no result: SARS PLP yeast, Pf growth 96h, HCV inh, Pf growth 48h)
Cc1nc(N2CCN(Cc3ccc4c(c3)OCO4)CC2)c2cc(-c3ccccc3)sc2n1	Pf growth 96h inconclusive, HCV inh inconclusive, Pf growth 48h 11.7µM
COc1ccc(OCC(=O)Nc2cc3oc4ccccc4c3cc2OC)cc1	HCV inh inconclusive (no result: HCMV inh)

Screening results: PubChem, National Center for Advancing Translational Sciences (NCATS)
